According to the supplement of paper PMC10849652:
The full data set covers some 7,900 targets. This sample favours those with a hit. About 0.6% of all pairs of compound and target were hits.

Assays:
Test in all cases: log2 fold change, soluble protein after heating vs DMSO (PISA); higher = thermal stabilisation; K562 cells, 10 uM, 30 min; active = over 0.2 and 3.5 SD of the protein, either way, in both replicates (recomputed)
[1] = compound: C#Cc1cccc(Nc2ncnc3cc(OCCOC)c(OCCOC)cc23)c1 [erlotinib]
How it was run: (§1)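 K562 cells at 2×10^6 cells/mL were treated for 30 min with 10 μM compound, and aliquots were heated for 3 min over 48°C-58°C before pooling. Extraction used PBS with 0.5% NP-40 at 4°C, and soluble protein was the supernatant after 21,000xg for 90 min, measured by TMTpro 16plex LC-MS/MS with channel sums equalised. Thermal stability values, relative to control samples and from duplicates, are log2 fold changes.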

[2] = compound: C/C(=N\NC(=O)C1=CC(=CC=C1)S(=O)(=O)N2CCOCC2)/C3=C(C=CC(=C3)Cl)O
How it was run: as §1

[3] = compound: C1=CC(=C(C=C1Cl)C2=NC3=NC=CN=C3C(=N2)NC4=CC=NC=C4)F
How it was run: as §1

[4] = compound: C1=CC(=CC=C1C2=NC3=C(N2)C=C(C=C3)C(=O)N)OC4=CC=C(C=C4)Cl
How it was run: as §1

[5] = compound: C1=CC2=C(C=CC(=C2)/C=C\3/C(=O)NC(=NCC4=CC=CS4)S3)N=C1
How it was run: as §1

[6] = compound: C1=CC2=NC=CN=C2C=C1/C=C/3\C(=O)NC(=O)S3
How it was run: as §1

[7] = compound: C1=CC=C(C=C1)C2=NC(=C(N2)C3=CC=NC=C3)C4=CC(=C(C=C4)Cl)O
How it was run: as §1

[8] = compound: C1=CC=C2C(=C1)C3=NNC4=CC=CC(=C43)C2=O
How it was run: as §1

[9] = compound: C1CCN(C1)C(=O)NC2=CC=CC(=C2)NC3=NC=C(C(=N3)NCCC4=CN=CN4)Br
How it was run: as §1

[10] = compound: C1CN(CCC1(CC2=CC=C(C=C2)Cl)N)C3=NC=NC4=C3C=CN4
How it was run: as §1

[11] = compound: C1COCCN1CCN2C3=CC=CC=C3N=C2NC(=O)C4=CC(=CC=C4)[N+](=O)[O-] [IRAK-1-4 Inhibitor I]
How it was run: as §1

[12] = compound: C=CC(=O)N1CCC[C@@H](n2nc(-c3ccc(Oc4ccccc4)cc3)c3c(N)ncnc32)C1 [ibrutinib]
How it was run: as §1

[13] = compound: CC(=O)c1cnc2ccc(-c3cc(Cl)c(O)c(Cl)c3)nc2c1N[C@H]1CC[C@H](CN(C)C)CC1
How it was run: as §1

[14] = compound: CC(C)(C)Cn1c(N)nc2ccc(-c3[nH]c(C(C)(C)C)nc3-c3ccc(F)cc3)nc21 [ralimetinib]
How it was run: as §1

[15] = compound: CC(C)(O)CC(=O)NCCn1ccc2ncnc(Nc3ccc(Oc4cccc(C(F)(F)F)c4)c(Cl)c3)c21
How it was run: as §1

[16] = compound: CC(C)C1=C2N=C(C=C(N2N=C1)NCC3=CC=CC=C3)NCCCCCCN
How it was run: as §1

[17] = compound: CC(C)C[C@@H](C=O)NC(=O)[C@H](CC(C)C)NC(=O)[C@H](CC(C)C)NC(=O)OCc1ccccc1
How it was run: as §1

[18] = compound: CC(C)N(C[C@H]1O[C@@H](n2cnc3c(N)ncnc32)[C@H](O)[C@@H]1O)[C@H]1C[C@@H](CCc2nc3cc(C(C)(C)C)ccc3[nH]2)C1 [pinometostat]
How it was run: as §1

[19] = compound: CC1=C(C(CC(=O)N1)C2=CC=C(C=C2)C(F)(F)F)C(=O)NC3=C(C=C4C(=C3)C=NN4)F
How it was run: as §1

[20] = compound: CC1=C(C2=C(C=C1)C(=O)C3=CC=CC=C3N2CCCN)C
How it was run: as §1

Measured: log2 fold change

DCTPP1 (UniProt Q9H773)
Sequence of UniProt Q9H773 (Q9H773 whole entry, looked up): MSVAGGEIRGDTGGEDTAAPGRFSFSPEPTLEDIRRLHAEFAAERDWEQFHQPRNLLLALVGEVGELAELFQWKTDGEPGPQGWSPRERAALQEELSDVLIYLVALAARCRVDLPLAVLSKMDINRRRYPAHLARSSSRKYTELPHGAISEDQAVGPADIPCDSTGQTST
inactive: [1] 0.01 | [2] -0.07 | [3] 0.14 | [4] -0.039 | [5] -0.073 | [6] 0.035 | [7] 0.194 | [8] 0.012 | [9] -0.021 | [10] -0.054 | [11] 0.017 | [12] 0.011 | [13] 0.03 | [14] 0.062 | [15] -0.039 | [16] 0.075 | [17] -0.105 | [18] -0.067 | [19] 0.061 | [20] 0.165

CWC27 (UniProt Q6UX04)
Sequence of UniProt Q6UX04 (Q6UX04 whole entry, looked up): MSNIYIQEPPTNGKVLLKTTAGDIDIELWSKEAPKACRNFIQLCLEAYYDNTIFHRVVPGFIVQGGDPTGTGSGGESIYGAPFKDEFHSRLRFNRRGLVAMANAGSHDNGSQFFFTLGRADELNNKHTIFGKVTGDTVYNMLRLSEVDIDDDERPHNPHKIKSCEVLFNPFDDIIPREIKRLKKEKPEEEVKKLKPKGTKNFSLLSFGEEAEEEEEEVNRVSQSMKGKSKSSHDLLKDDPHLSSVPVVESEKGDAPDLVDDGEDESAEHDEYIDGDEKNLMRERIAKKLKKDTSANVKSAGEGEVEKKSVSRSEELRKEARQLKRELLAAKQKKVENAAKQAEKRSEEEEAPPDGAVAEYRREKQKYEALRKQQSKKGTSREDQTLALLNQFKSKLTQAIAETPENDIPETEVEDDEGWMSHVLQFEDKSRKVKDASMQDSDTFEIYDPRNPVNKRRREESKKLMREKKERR
inactive: [1] 0.084 | [2] -0.023 | [3] 0.055 | [4] -0.049 | [5] 0.021 | [6] 0.02 | [7] 0.041 | [8] -0.102 | [9] -0.086 | [10] -0.053 | [11] -0.045 | [12] -0.111 | [13] -0.133 | [14] 0.048 | [15] -0.08 | [16] 0.018 | [17] -0.007 | [18] -0.023 | [19] -0.045 | [20] 0.199

DCTN1 isoform 4 (UniProt Q14203)
Sequence of UniProt Q14203 (Q14203 whole entry, looked up): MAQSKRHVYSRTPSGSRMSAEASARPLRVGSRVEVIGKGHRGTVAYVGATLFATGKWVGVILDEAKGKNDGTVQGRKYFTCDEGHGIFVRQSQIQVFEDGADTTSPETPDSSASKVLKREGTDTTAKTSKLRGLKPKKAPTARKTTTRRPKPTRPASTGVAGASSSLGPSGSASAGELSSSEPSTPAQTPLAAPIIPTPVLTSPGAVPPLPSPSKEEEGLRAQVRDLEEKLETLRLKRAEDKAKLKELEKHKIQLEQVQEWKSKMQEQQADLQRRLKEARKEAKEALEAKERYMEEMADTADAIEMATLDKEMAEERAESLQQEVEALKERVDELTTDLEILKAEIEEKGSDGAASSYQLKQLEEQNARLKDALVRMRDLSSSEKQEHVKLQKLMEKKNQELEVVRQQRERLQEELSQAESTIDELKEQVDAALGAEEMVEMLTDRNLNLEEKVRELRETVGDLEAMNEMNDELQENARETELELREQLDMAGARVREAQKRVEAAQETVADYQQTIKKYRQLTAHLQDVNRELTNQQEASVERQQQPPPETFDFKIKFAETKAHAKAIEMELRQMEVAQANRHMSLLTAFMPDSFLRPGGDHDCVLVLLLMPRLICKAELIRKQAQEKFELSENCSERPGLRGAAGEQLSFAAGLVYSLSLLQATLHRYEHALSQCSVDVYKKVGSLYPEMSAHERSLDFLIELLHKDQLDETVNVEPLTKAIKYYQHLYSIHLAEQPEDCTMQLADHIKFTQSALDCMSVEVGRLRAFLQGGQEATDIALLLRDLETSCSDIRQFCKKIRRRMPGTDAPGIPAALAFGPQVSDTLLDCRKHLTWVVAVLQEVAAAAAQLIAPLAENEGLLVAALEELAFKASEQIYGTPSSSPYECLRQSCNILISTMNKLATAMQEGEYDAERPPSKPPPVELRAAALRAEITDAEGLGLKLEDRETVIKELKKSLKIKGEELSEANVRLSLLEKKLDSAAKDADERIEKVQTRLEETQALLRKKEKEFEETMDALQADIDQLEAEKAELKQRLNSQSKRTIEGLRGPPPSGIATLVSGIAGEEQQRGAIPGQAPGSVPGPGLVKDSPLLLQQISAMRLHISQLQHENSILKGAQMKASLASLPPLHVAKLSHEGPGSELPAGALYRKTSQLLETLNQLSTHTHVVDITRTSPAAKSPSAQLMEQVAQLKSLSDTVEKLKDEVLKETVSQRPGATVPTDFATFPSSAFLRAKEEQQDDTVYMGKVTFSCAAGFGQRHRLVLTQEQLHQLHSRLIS
active: [16] -0.303
inactive: [1] 0.04 | [2] 0.031 | [3] -0.053 | [4] -0.033 | [5] 0.037 | [6] -0.009 | [7] -0.023 | [8] 0.05 | [9] 0.046 | [10] -0.072 | [11] -0.101 | [12] -0.02 | [13] -0.001 | [14] 0.114 | [15] -0.086 | [17] 0.07 | [18] 0.138 | [19] -0.002 | [20] 0.019

ERCC2 (UniProt P18074)
Sequence of UniProt P18074 (P18074 whole entry, looked up): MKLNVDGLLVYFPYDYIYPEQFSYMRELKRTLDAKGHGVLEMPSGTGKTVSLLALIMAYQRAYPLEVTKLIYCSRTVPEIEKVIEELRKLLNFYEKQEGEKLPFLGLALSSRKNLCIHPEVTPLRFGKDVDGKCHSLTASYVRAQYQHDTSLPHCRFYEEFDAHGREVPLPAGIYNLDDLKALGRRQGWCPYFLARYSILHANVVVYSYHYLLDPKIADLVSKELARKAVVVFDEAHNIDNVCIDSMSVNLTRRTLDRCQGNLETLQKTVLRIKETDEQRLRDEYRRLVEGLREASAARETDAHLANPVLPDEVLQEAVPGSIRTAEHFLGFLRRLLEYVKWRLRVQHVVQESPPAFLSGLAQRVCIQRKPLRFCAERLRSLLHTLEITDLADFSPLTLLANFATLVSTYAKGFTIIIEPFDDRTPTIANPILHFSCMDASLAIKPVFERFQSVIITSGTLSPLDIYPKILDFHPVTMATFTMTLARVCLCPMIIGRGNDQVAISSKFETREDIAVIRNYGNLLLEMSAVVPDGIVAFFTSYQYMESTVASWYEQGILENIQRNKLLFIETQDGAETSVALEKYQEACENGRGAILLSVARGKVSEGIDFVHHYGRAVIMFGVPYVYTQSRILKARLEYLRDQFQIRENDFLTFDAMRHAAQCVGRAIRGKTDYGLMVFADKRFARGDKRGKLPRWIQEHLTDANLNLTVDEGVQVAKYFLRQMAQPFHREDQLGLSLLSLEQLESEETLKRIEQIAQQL
inactive: [1] 0.04 | [2] 0.049 | [3] 0.2 | [4] 0.033 | [5] 0.041 | [6] -0.051 | [7] 0.014 | [8] -0.054 | [9] -0.005 | [10] 0.036 | [11] -0.01 | [12] 0.003 | [13] -0.165 | [14] 0.014 | [15] 0.016 | [16] -0.068 | [17] 0.03 | [18] 0.078 | [19] 0.021 | [20] -0.016

DPH5 isoform 5 (UniProt Q9H2P9)
Sequence of UniProt Q9H2P9 (Q9H2P9 whole entry, looked up): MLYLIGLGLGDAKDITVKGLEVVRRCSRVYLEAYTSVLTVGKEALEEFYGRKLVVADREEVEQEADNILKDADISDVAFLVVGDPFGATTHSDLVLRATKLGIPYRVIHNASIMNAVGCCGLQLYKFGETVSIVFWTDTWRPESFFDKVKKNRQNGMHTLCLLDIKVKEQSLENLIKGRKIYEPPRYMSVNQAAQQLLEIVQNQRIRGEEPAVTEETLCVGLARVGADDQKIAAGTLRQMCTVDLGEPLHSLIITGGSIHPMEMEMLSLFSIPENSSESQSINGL
inactive: [1] 0 | [2] 0.054 | [3] 0.093 | [4] 0.037 | [5] 0.022 | [6] 0.03 | [7] 0.041 | [8] 0.005 | [9] 0.004 | [10] 0.052 | [11] 0.036 | [12] 0.025 | [13] -0.01 | [14] -0.018 | [15] -0.053 | [16] 0.045 | [17] -0.071 | [18] -0.009 | [19] 0.022 | [20] 0.027

EVC2 (UniProt Q86UK5)
Sequence of UniProt Q86UK5 (Q86UK5 whole entry, looked up): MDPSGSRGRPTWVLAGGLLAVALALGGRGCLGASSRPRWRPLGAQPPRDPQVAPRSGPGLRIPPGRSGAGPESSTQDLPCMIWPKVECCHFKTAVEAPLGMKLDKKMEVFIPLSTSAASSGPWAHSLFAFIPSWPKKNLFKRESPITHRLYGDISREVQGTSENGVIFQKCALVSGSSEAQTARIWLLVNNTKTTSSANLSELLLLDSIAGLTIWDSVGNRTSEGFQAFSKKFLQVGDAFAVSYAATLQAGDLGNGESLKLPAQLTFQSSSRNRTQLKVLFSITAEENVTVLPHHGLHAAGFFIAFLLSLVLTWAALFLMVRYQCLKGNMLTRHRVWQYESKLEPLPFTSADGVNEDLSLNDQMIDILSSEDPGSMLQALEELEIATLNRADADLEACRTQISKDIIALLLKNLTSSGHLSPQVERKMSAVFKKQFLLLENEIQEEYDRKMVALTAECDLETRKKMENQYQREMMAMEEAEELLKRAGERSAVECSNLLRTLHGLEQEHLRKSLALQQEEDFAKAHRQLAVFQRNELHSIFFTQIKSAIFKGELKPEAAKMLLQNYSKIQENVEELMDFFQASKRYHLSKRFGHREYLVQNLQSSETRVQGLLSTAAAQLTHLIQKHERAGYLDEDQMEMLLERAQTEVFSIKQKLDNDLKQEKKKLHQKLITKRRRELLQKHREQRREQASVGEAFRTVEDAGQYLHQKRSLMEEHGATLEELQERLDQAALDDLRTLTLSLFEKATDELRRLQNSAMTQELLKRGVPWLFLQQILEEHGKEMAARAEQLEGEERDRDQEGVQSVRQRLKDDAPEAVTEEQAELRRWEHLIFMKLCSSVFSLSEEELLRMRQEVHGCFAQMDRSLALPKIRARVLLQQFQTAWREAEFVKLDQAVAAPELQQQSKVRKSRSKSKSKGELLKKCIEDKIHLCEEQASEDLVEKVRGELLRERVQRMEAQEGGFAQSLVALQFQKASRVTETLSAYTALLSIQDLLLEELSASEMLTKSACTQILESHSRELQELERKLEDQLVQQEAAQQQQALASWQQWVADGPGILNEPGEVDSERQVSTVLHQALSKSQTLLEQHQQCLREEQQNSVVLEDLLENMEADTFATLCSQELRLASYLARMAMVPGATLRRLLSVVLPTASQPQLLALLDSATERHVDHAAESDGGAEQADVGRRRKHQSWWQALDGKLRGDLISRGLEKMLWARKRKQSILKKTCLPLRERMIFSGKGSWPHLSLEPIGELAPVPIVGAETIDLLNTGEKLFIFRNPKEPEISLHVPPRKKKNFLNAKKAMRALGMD
inactive: [1] -0.01 | [2] -0.044 | [3] -0.013 | [4] -0.035 | [5] -0.069 | [6] -0.019 | [7] -0.002 | [8] 0.061 | [9] -0.042 | [10] -0.117 | [11] 0.052 | [12] 0.032 | [13] -0.061 | [14] -0.15 | [15] 0.038 | [16] 0.064 | [17] 0.038 | [18] -0.011 | [19] 0.091 | [20] -0.014

FAM3A (UniProt P98173)
Sequence of UniProt P98173 (P98173 whole entry, looked up): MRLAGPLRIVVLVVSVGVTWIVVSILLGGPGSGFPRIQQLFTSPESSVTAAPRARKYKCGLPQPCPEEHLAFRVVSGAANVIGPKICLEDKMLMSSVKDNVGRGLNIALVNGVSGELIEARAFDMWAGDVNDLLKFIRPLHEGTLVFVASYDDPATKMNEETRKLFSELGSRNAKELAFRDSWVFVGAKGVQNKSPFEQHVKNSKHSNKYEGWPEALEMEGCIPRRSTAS
inactive: [1] -0.064 | [2] 0.118 | [3] -0.067 | [4] 0.029 | [5] 0.059 | [6] 0.082 | [7] 0.083 | [8] -0.05 | [9] -0.044 | [10] 0.059 | [11] -0.028 | [12] -0.011 | [13] 0.028 | [14] 0.023 | [15] -0.028 | [16] -0.07 | [17] 0.047 | [18] 0.007 | [19] 0.018 | [20] 0.088
